Screen size: about 410,000 compounds; about 5,100 (1.2%) were called active. Inconclusive results (about 8%) are left out. What follows is part of a selection rich in actives, with near analogues and random picks from the rest. Unmarked numbers belong to inactive results. Calls come from the whole dose curve; tested in HEK293T cells.
Experiment: High Throughput Screening for Foot and Mouth Disease Virus Antivirals; note: read-out not given here; nearly all actives have a fitted effect of over 45% in size
Conditions: FMDV antiviral cell-based qHTS; series mostly up to 57.9 µM; activity change, negative = inhibition: at the top concentration
% is set by controls: 0 for no effect and ±100 for the full control effect; potency is the fitted concentration of half-maximal effect.

Going from `COc1cccc(Cn2c(=O)c(-c3cc(F)cc(F)c3)nc3cnc(OC)nc32)c1` to `N#CCCn1c(=O)c(-c2cc(F)cc(F)c2)nc2cnc(Oc3ccccc3)nc21`, the “activity change, negative = inhibition” value falls from -4.74% to -7.27%.

Going from `COc1cccc(Nc2ncc3ncc(=O)n(C4CC4)c3n2)c1` to `CCn1cc(CN2CCC(C(=O)Nc3cccc(-c4cccc(Cl)c4)c3)CC2)cn1`, the “activity change, negative = inhibition” value falls from 15.6% to -16.3%.

Compared with `NCCCNCCCCN(CCCN)/[N+]([O-])=N/O`, `COCCCNC(=O)c1ccc(-c2c(C)noc2C)c2ccoc12` is higher in “activity change, negative = inhibition” value: -17.2% for the first, 27.2% for the second.

Compared with `COc1ccc(OC)c(CNC(=O)CN2C(=O)CCn3nc(-c4cn(C)c5ccccc45)cc32)c1`, `COc1ccc(Cc2nc3ccc(C(=O)NCc4ccccc4C)cc3o2)cc1` is higher in “activity change, negative = inhibition” value: -24.5% for the first, -13.5% for the second.

First: CCc1ccc(OCC(=O)N2CCN(CC(=O)Nc3ccccc3Cl)CC2)cc1
Second: CCN(CC)c1ccc(NC(=O)CN2CCN(c3ccccn3)CC2)cc1
The “activity change, negative = inhibition” value of the first is lower: -11.6% for the first, -7.32% for the second.

First: c1ccc2c(Nc3ccncc3)nc(-c3ccoc3)nc2c1
Second: Cc1ccc(SCC(=O)Nc2ccc3oc(-c4ccccc4F)nc3c2)cc1
The “activity change, negative = inhibition” value of the first is higher: 2.01% for the first, -0.835% for the second.

First: Cc1nc2cnc(N3CCN(C)CC3)nc2n(C[C@H]2CCCO2)c1=O
Second: Cc1nc2cnc(N3CCN(C)CC3)nc2n(CCC#N)c1=O
The “activity change, negative = inhibition” value of the first is lower: -18.4% for the first, -6.36% for the second.

Going from `COc1cccc(C(=O)N(Cc2cccc(Cl)c2)Cc2ccco2)c1` to `CCn1cc(CN2CCC(C(=O)Nc3cccc(-c4cccc(Cl)c4)c3)CC2)c(C)n1`, the “activity change, negative = inhibition” value falls from 0% to -17.4%.

Going from `CCOc1cc(C(=O)Nc2nnc3n2CCS3)cc(OCC)c1OCC` to `COc1ccc(CNC(=O)c2c(C)cc(=O)oc2C)cc1OC`, the “activity change, negative = inhibition” value falls from 4.52% to -29.7%.

Compared with `c1ccc(CN2CC[C@@]3(CCCNC3)C2)cc1`, `CS(=O)(=O)N1CCC2(CC1)CN(Cc1ccccc1)C2` is higher in “activity change, negative = inhibition” value: -12.5% for the first, -3.17% for the second.

Going from `COc1ccccc1N1CCN(C2C(=O)c3ccccc3N2C(C)=O)CC1` (stereo not given) to `COc1ccc(OCc2ccc(-c3nc(C#N)c(N4CCN(c5ccccc5)CC4)o3)o2)cc1`, the “activity change, negative = inhibition” value falls from -8.94% to -19.7%.

Compared with `Cc1ccc(-c2nc(C#N)c(NCCCn3ccnc3)o2)cc1`, `COc1ccccc1CNc1ncnc2ccc(-c3ccc4c(c3)OCO4)cc12` is lower in “activity change, negative = inhibition” value: 57.1% for the first, -3.54% for the second.

First: C/C=C(\C)C(=O)OC1C(OC(=O)C2(C)OC2C)c2cc3ccc(=O)oc3cc2OC1(C)C (stereo not given)
Second: CC1O[C@@H](Oc2c(-c3ccc(O)c(O)c3)oc3cc(O)cc(O)c3c2=O)C(O)C(O)C1O (stereo not given in full)
The “activity change, negative = inhibition” value of the first is higher: 0% for the first, -2.06% for the second.

First: Cc1ccc(COC(=O)CN2C(=O)NC3(CCCC3)C2=O)cc1
Second: COC(=O)c1ccccc1NC(=O)c1ccc2c(=O)n3c(nc2c1)CCCCC3
The “activity change, negative = inhibition” value of the first is higher: 1.27% for the first, -21.2% for the second.

Going from `CC(OC(=O)CN1C(=O)C2CCCCC2C1=O)C(=O)Nc1ncc(Cl)cc1Cl` (stereo not given) to `CC1CCN(S(=O)(=O)c2ccc3c(ccn3CC(=O)O)c2)CC1`, the “activity change, negative = inhibition” value rises from -9.05% to -5.95%.

Compared with `O=C(O)CCn1cc(C=C2C(=O)NC(=S)NC2=O)c(-c2cccc(Br)c2)n1`, `CCc1cnc2c(c1SCC(=O)c1ccccc1)c(=O)n(C)c(=O)n2C` is lower in “activity change, negative = inhibition” value: 3.84% for the first, -24.2% for the second.

Going from `Cc1csc2nc(COC(=O)c3ccccc3NC(=O)c3ccccc3Cl)cc(=O)n12` to `CCc1c(C)sc(NC(=O)C2c3ccccc3Oc3ccccc32)c1C(=O)OC(C)C`, the “activity change, negative = inhibition” value rises from -8.02% to 0%.

Going from `CCC(C)[C@@H](N)C(=O)O` (stereo not given in full) to `CCOC(=O)N1CCN(Cc2ccc3c(c2)CN(C(=O)c2cccc(-n4cccn4)c2)CCO3)CC1`, the “activity change, negative = inhibition” value falls from 0.711% to -23.1%.

Compared with `C=CC(=O)c1ccc2ccccc2c1`, `Cn1c(=O)c2c(nc(Br)n2CCSc2nc3ccccc3o2)n(C)c1=O` is lower in “activity change, negative = inhibition” value: -9.61% for the first, -16.2% for the second.

Compared with `Cc1ccnc(SCCn2c(Br)nc3c2c(=O)[nH]c(=O)n3C)n1`, `CC1CCN(S(=O)(=O)c2ccc3c(c2)n(C)c(=O)n3C)CC1` is higher in “activity change, negative = inhibition” value: -13.3% for the first, -2.39% for the second.

With `CN(C(=O)CN1CCN(c2cc(-c3ccc(OCc4ccccc4)cc3)ncn2)CC1)c1ccccc1` the Potency was 25.1 µM (active).
For `CC(=O)c1cc(CN2CCC(C(=O)Nc3cccc(-c4cscn4)c3)CC2)cs1`, the Potency was 20 µM (active).
In the case of `CC(C)OCCCNc1ncnc2c1[nH]c1ccc(F)cc12`, the Potency is reported as 39.8 µM (active).
With `COc1ccc(C2Nc3ccccc3C(=O)N2c2ccc(Cl)cc2)cc1Cn1cc([N+](=O)[O-])cn1` (stereo not given) the Potency was 100 µM (active).
In the case of `N#Cc1nc(-c2ccc(OCc3ccccc3)cc2)oc1NCCCN1CCOCC1`, the Potency is reported as 39.8 µM (active).
In the case of `CC1=CC(C)(C)Nc2ccc(OC(=O)CN3C(=O)C4CCCCC4C3=O)cc21` (stereo not given), the Potency is reported as 20 µM (active).
In the case of `O=C(O)CCn1cc(/C=C/C(=O)c2ccc(Cl)cc2)c(-c2cccc(Br)c2)n1`, the Potency is reported as 25.1 µM (active).
With `COc1ccc(CNC(=O)c2ccc(-c3cccnc3)c3ccoc23)cc1OC` the Potency was 22.4 µM (active).
In the case of `Cn1c(=O)[nH]c(=O)c2c1nc(Br)n2CCCCSc1nc2ccccc2o1`, the Potency is reported as 35.5 µM (active).

For `CCCCC/C=C\C/C=C\CCCCCCCCCC(=O)O`, the activity change, negative = inhibition was -17.4% [at 6.7 µM].
